Reference: PubChem BioAssay (Tox21)
Inconclusive results are not listed. Entries that show only a call come without a potency. Activity calls are given as the source filed them. Calls follow the shape of the full dose curve.

assay: qHTS assay to identify small molecule agonists or antagonists of the thyroid stimulating hormone receptor (TSHR) signaling pathway - wild type cell line counter screen (AID 1259384); details: HEK293 wild type, cAMP HTRF counter-screen; series mostly up to 92.4 µM
Source text: U.S. Tox21 Program National Center for Advancing Translational Sciences [NCATS] NIH Chemical Genomics Center [NCGC] U.S. Environmental Protection Agency [EPA] National Institutes of Environmental Health Sciences [NIEHS] National Toxicology Program [NTP] U.S. Food and Drug Administration [FDA] Tox21 Assay Overview: TSHR is the receptor for thyrotropin (thyroid stimulating hormone or TSH), a member of the glycoprotein hormone family. TSH is released by the anterior pituitary gland and is the main regulator of thyroid gland growth and development. Upon binding circulating thyrotropin, a G-protein signal cascade activates adenylyl cyclase and […] cAMP concentration is increased. cAMP is a key second messenger involved extensively in cellular signal transduction pathways associated with the majority of G-protein coupled receptors (GPCRs). The activation of these GPCRs by neurotransmitters, lipids, nucleotides, peptides and hormones results in the activation or the inhibition of plasma membrane-bound adenylate cyclase through heterotrimeric G-proteins. A cell-based TSHR-Hek293 assay can be used to identify TSHR agonists. To eliminate the false positive compounds identified from screening a cell-based TSHR-Hek293 cell line, cAMP assay in a wild type Hek293 cells was used as a counter screening.
Tox21 Assay Protocol Summary: Hek293 cells (wild type) were dispensed at 800 cells/4 uL/well in 1536-well white plates using a Multidrop dispenser. After the assay plates were incubated at a 37 C/5% CO2 incubator for 18 hrs, 23 nL of compounds dissolved in DMSO, positive controls or DMSO only was transferred to the assay plate by a pin tool, followed by 1 ul medium containing Ro20-1724. After 30 min of incubation at room temperature, 2.5 ul/well of cAMP-d2 and 2.5 ul/well of anti-cAMP-cryptate were added respectively into the assay plates using a Flying Reagent Dispenser. The plates were incubated at room temperature for 1 hr. The fluorescence intensity in the plates was measured using an Envision plate reader. Each test compound was measured at 15 concentrations and in triplicates.

Row | Compound | Potency
1 | COP(=S)(OC)SCn1nnc2ccccc2c1=O | inactive
2 | CCN(CC)C(=O)C(C)Oc1cccc2ccccc12 (stereo not given) | inactive
3 | CCCCSP(=O)(SCCCC)SCCCC | inactive
4 | O=C1CCCO1 | inactive
5 | O=C(O)c1nn(Cc2ccc(Cl)cc2Cl)c2ccccc12 | inactive
6 | Cc1ccc([N+](=O)[O-])cc1 | inactive
7 | N#Cc1nn(-c2c(Cl)cc(C(F)(F)F)cc2Cl)c(N)c1S(=O)C(F)(F)F (stereo not given) | inactive
8 | CCNc1nc(Cl)nc(NC(C)(C)C#N)n1 | inactive
9 | CNC(=O)Oc1cccc2c1OC(C)(C)C2 | inactive
10 | COc1ccc(O)c(C(C)(C)C)c1 | inactive
11 | C[C@]12CCC(=O)C=C1CC[C@@H]1[C@@H]2CC[C@@]2(C)[C@H]1CC[C@]2(C)O | inactive
12 | CC(C)(c1ccc(OCC2CO2)cc1)c1ccc(OCC2CO2)cc1 (stereo not given) | inactive
13 | O=C1Nc2ccc(Cl)cc2C(c2ccccc2)=NC1O (stereo not given) | inactive
14 | N#CCCCCC#N | inactive
15 | O=NN(c1ccccc1)c1ccccc1 | inactive
16 | O=[N+]([O-])c1ccc(Nc2ccccc2)cc1 | inactive
17 | Nc1ncn[nH]1 | inactive
18 | CNC(=O)CSP(=S)(OC)OC | inactive
19 | C=CC(Cl)CCl (stereo not given) | inactive
20 | ClCc1ccccn1 | inactive

Row | Compound | Potency
21 | CN(C)c1ccccc1 | inactive
22 | N#CC(c1ccccc1)c1ccccc1 | inactive
23 | CCCCCCCCCCCCCl | inactive
24 | C[C@]12CC[C@H]3[C@@H](CCC4=CC(=O)CC[C@@H]43)[C@@H]1CC[C@@H]2O | inactive
25 | C=C(C)C#N | inactive
26 | COP(=S)(OC)Oc1ccc(S(=O)(=O)N(C)C)cc1 | inactive
27 | CC(C)(c1ccccc1)c1ccc(O)cc1 | inactive
28 | CC(O)CN(CC(C)O)CC(C)O (stereo not given) | inactive
29 | CC(C)(c1ccccc1)c1ccc(O)c(C(C)(C)c2ccccc2)c1 | inactive
30 | CCCCOCCOC(C)=O | inactive
31 | CC1CC(=O)O1 (stereo not given) | inactive
32 | Clc1ccc(C(Cl)(Cl)Cl)cc1 | inactive
33 | N#Cc1cccnc1 | inactive
34 | CCOP(=O)(OCC)OCC | inactive
35 | CN(C)c1nc(=O)n(C2CCCCC2)c(=O)n1C | inactive
36 | ClC(Cl)=C(Cl)C(Cl)=C(Cl)Cl | inactive
37 | Brc1ccc(Br)cc1 | inactive
38 | CCOP(=S)(OCC)SCSC(C)(C)C | inactive
39 | CC(C)COC(=O)c1ccccc1C(=O)OCC(C)C | inactive
40 | c1ccc(C2CO2)cc1 (stereo not given) | inactive
